# The campaign covered roughly 53,000 sequences. About 3,700 (7%) were called active. This excerpt belongs to a sample that is enriched for actives. Values without a mark were called inactive.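 How the source made its calls: active means gene knockdowns whose robust z-score for IL-1 alpha signal is at least 2 or at most -2, so actives lie on both sides; inactive means the rest.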
# Assay: Components of the Cytosolic LPS Sensing Pathway: Gene Identification via Genome-wide siRNA Screen;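 further: robust z of the log signal after scaling to non-targeting control siRNA wells of the plate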
# Details: RAW264.7 macrophages, IL-1a HTRF, actives lie on both sides, screened at 100 nM (by protocol), cells primed 5 h with Pam3CSK4 first
# How it was run: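 Mouse macrophage line RAW264.7 is transfected with siRNA (100 nM final), grown 48h, primed with TLR ligand Pam3CSK4 5 h and given intracellular LipidA 24 h. IL-1a in supernatant is read by HTRF and viability by luminescence.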
row,Sequence,z-score
1,GGGUGAUUUCUACCUUCAATT against D630003M21Rik,-0.496
2,GCAUAAAAAACGAAUAGAGTT against Smc1b,-0.432
3,GGCUGUUAUACACUAUCUGTT against Tirap,-2.71 (active)
4,GGCUACAAGUUGGUAAUCUTT against Pnkp,3.36 (active)
5,GGAAUCCUUUCCUAAAUUGTT against Lin9,0.745
6,GGAGGAUGAGAUGAUGCCATT against Sez6l2,-2.19 (active)
7,GGUCAUGCAAGACAAGAUCTT against Lrrc8c,0.487
8,UUGUUCAAGAGCUAGAGAUTT against Atg2a,0.811
9,GCACUCGAAUUUCUUUACUTT against Slc23a2,2.22 (active)
10,GGUGACACCCAGAAUGAGCTT against Htatsf1,1.81
11,GUUACUACAACAGCUACUATT against Krtap19-4,-2.37 (active)
12,GGGAGAUGAGUUUUCUGAUTT against Cyp2c70,1.15
13,CGUGGACUAAAAGUUUUCATT against Mmp12,3.63 (active)
14,AUCUCUCGGUGGUGGACUGTT against Olfr1474,0.583
15,GCAUCAUGAGUCCCAUUCUTT against Olfr385,-0.276
16,GGUGCAACCAGUGUGUGAUTT against St6galnac6,4.22 (active)
17,GGACUUUAUUGAAAAUCUGTT against Zfp365,0.593
18,GGACACUUUCAGACCUUAGTT against Ankrd27,-0.116
19,CCUGGACACGAUUUCAGAGTT against Rbm6,1.18
20,CCGACAUUCGAGUUUUGCGTT against Rrp9,-0.532
21,GGGACACAUACUGUAGUAUTT against Pspc1,0.00343
22,GGUCUGAAGAAGAUUCUGGTT against Unc45a,0.33

row,Sequence,z-score
1,CUCUAGCUACUAUUUUCUCTT against Olfr824,-1.57
2,CCAAUCAACCCUCUAAGCATT against Nphp4,0.576
3,GGAUUCACCUGUUAUCUUUTT against Tapbpl,0.303
4,GGAUUCUUUGGUCUAUUUCTT against Pudp,-0.308
5,GGAAGACCUUCAGAGAGAATT against Ell2,4.25 (active)
6,GGACUUCCCGAACUACAUATT against Zfp52,0.0339
7,GGAUGAGCAGAAAUGUGUATT against Plekho2,0.931
8,GCCUCACUUUGCCAUGCAUTT against Pou4f1,-1.78
9,GGGAAGGAUUAUGUCAAAUTT against Kit,0.328
10,GGACUUCUACCCAGCGAUATT against P3h4,-0.536
11,GGUUAUCAAGAUUGCAUGUTT against Olfr853,-0.646
12,GCCAGGCAAAUUACAUCGCTT against Shroom1,0.303
13,GCACUCUGCCUGAAAUACCTT against Nlrp1a,-0.376
14,GGCCCAGGAUAUUUUAGUUTT against Atg9b,-0.553
15,GGCCAUCAGUGUGGAAUGUTT against BC004004,-0.19
16,GGAUUUCAUUCCAAACAUGTT against Hbs1l,-0.161
17,GGCCUUAGAAUUUGAUUCUTT against Slc30a8,0.814
18,GCGGCUAGGAUUUCUGGGATT against Mindy3,2.34 (active)
19,GGGCAAGGAGACAGAAUUCTT against Fgf18,0.927
20,CCAUAGGUAUGUUAAUCGATT against Polr1b,-0.426
21,CCUUCAUUGGUUAGCAUGUTT against Rbl2,-0.424
22,GGCUUUCAAGAUUCAGUGATT against Gsta1,0.103

row,Sequence,z-score
1,GAUGGUCAUUGAUGUCCUUTT against Rps24,-0.694
2,CAGCUGAGAUUGAUGGCCATT against Olfr313,-0.6
3,CCUUAUGCAUGACUUGAGUTT against Exoc4,-0.2
4,GACCUGAAUAAAGACUGUCTT against Cort,0.697
5,GCCUGACUUUAAUGAAGAATT against Slf2,-1.77
6,GCACUGUGACGAUACAAGATT against Asb1,-1.17
7,CGUGCUCAUUUAGGUUAUATT against Zfp57,1.15
8,GGACCGGUUUAUUUGGCGGTT against Mmp2,3.43 (active)
9,CGACAACCACUUCAACUAUTT against Chn2,1.34
10,GGAUGUCAGGACAAAACCATT against Olfr1335,-2.51 (active)
11,GGGAAUUUUUGUGGGUGAATT against Bbs2,-0.541
12,GGCUGACAGUAACAAGUGGTT against Fignl1,3.72 (active)
13,GCGAACGAGACACUUCAAUTT against Pla2g4a,1.51
14,GCGAUGCUCCUAAUUCUUATT against Dusp21,-1.18
15,GGAACACCAUCAUCAGUCATT against Ephb2,-0.448
16,GGCAUGACAUGUAGAUGGCTT against Aldh3b3,2.17 (active)
17,AUGUAUUGAGUCAGGCAUCTT against Olfr243,2.32 (active)
18,GAUGUGUUAACUACACCGATT against Pyy,0.983
19,GCAGUAAAAUGACAUUUGGTT against Dennd6b,0.694
20,GGAGAAAUUUAAGAAGAGUTT against Xrcc5,0.674
21,GGAAAUGCCAUCGUCAUUUTT against Gpr1,2.66 (active)
22,GCCAUCUACUCUUUAAAUATT against Pdha1,0.351

row,Sequence,z-score
1,GGCAAGAAAGAAAGGCCAATT against Rps23,0.00872
2,GGUUCUGGACUUCAUCCUCTT against Ocstamp,1.42
3,CGAAGUCGUGGCAAUGAUUTT against Nfu1,1.39
4,GCAACUAUACUGGACAAUUTT against Olfr328,-1.19
5,GGUGUCCUUUCAAGUUGAUTT against Spg11,2.15 (active)
6,GCUUGUGCGAGUGUUGGAUTT against Has1,2.21 (active)
7,CGAGCUUUGAAAGUUUAAUTT against Pcsk2,0.591
8,GGUUCUUAGGAGUUAACUCTT against Klf16,2.71 (active)
9,GCUGCUCGAUUGCUUUCCATT against 4930429B21Rik,0.411
10,GGAGAAAGCAGAAAUUGAATT against Mfap1a,-1.31
11,GCUUUCUGGGUAACAUAGGTT against Ubqln3,-1.46
12,GGUUAAGUUCCUCUGGAACTT against Pnliprp2,-0.0719
13,GGAACUAAAUCUUCCAUCCTT against Chit1,-1.02
14,CCAAGUGACUUUAAGGAUGTT against Pcolce,0.759
15,GGUGACUAGAAAAAUGGAUTT against Cd1d1,0.528
16,GGGAUUUAAAGCCAACUUGTT against Sfpq,0.62
17,GGCAAAUGGAAACAGCCAUTT against Serpina1d,-1.56
18,GGACAAUGCUGUGACCUCUTT against Amn,-0.949
19,GGGUAACAGAUGAAGGGUCTT against Synpo2l,2.48 (active)
20,GAAGCACAACCUCGGCUUUTT against AY074887,0.448
21,GCAGCUGCACUAAAGAACGTT against Dlg1,2.9 (active)
22,GGCCUCACAGUGCUUUCUCTT against Olfr1232,0.0779

row,Sequence,z-score
1,GAAGACUUCAAUCAACCAGTT against Trim6,-0.396
2,GGUCUAUGAGAUGUUUUCUTT against Cyp2a4,2.78 (active)
3,GAGGAAGACACUUUUCCUGTT against Atp23,0.765
4,GCUGAUUGAACUGAAUGGATT against Slc22a21,-1.27
5,GGAUCCAGACACCUCAAGATT against Vxn,0.702
6,CGAGAAAGUAUUGACCGAGTT against Anxa5,-0.524
7,GGCACCAUAGAUGUUUGAGTT against Cyp4f16,-1.34
8,GGAUCAACAGUCAAUUGUGTT against Tax1bp1,-2.16 (active)
9,GGAAAGAUUGUUUGAAGGCTT against Cask,-0.252
10,GAGGUUUGGCAGAAGUGCATT against Npff,-1.95
11,GGCCUUAUCGGCAGAUAUUTT against Tmem44,-1.24
12,GGCGGAGGAAGAGUUCAACTT against Atp6v1e2,-0.393
13,GGCCAACCUACUUUUCUGGTT against Mgll,-1.18
14,GAUUGUGCCUUAUCUCUAATT against Vmn1r203,1.28
15,CCUUAUAAGAAAGAUAGACTT against Nhlrc2,-0.591
16,CUUAGCUACUUCAAGGUCATT against Spink8,0.628
17,GGACAUUGACACUACUCCATT against Cyp2c55,-0.519
18,UUAUGCUGACCUCUAUCUUTT against Akr1c19,2.33 (active)
19,GGAGGAGUUUGACUUCGACTT against Alox12,-0.109
20,UAAAUACUUACCAGCUGGATT against Olfr1306,1.06

# Source: PubChem BioAssay AID1508600 (Functional Genomics Laboratory (NCATS/FGL), 2020)
